Experimental data reported in the supplement of paper PMC12494721.
Where a name gives a salt, the structure may show the parent alone.

Key:
Conditions in all cases: incubation time: 27 h, anaerobic, 37 °C;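 for the amine columns active = adjusted P below 0.05 in both replicates with a change the same way and a mean fold change under 0.8 or over 1.25; inactive = the rest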
[1] = system: Clostridium sporogenes DSM 1664; assay: growth (OD595) fold change vs plate DMSO controls (fold change (ratio)); higher = more growth
How it was run: (§1)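 Absorbance at 595 nm was read after shaking the anaerobic mGAM cultures, which had grown in 96-well plates for 27 h at 37 °C. After blank subtraction and background correction against 20 µM compound solutions in water, a calibration factor of 5 gave OD values. Growth is the fold change against the median of the plate's DMSO controls. Values are the mean of 2 biological replicates, with fold changes above 1.5 set to NA.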

[2] = system: Escherichia coli IAI1; assay: as above
How it was run: as §1

[3] = system: Klebsiella aerogenes DSM 30053; assay: as above
How it was run: as §1

[4] = system: Ruminococcus gnavus DSM 108212; assay: as above
How it was run: as §1

[5] = system: Klebsiella aerogenes DSM 30053; assay: fold change of Histamine concentration vs plate DMSO controls (fold change (ratio)); higher = more amine produced, active = hit call of the paper (significant change in both replicates, either direction)
How it was run: (§2)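 In 80 µL wells, cultures of four gut bacterial strains in mGAM started at OD 0.1 before a 1:1 dilution and grew anaerobically at 37 °C for 27 h. Compounds were added to 20 µM final, except sweeteners at 50 µM final. After extraction of whole cultures with cold acetonitrile/methanol plus 0.1% formic acid and centrifugation, amines were measured by LC–triple-quadrupole MS in dynamic MRM mode against external calibration curves, with within-batch drift correction. Values give fold change over DMSO controls on the same plate, averaged across 2 biological replicates.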

[6] = system: Clostridium sporogenes DSM 1664; assay: fold change of Tryptamine concentration vs plate DMSO controls (fold change (ratio)); higher = more amine produced, active = hit call of the paper (significant change in both replicates, either direction)
How it was run: as §2

[7] = system: Ruminococcus gnavus DSM 108212; assay: as above
How it was run: as §2

[8] = system: Escherichia coli IAI1; assay: fold change of Putrescine concentration vs plate DMSO controls (fold change (ratio)); higher = more amine produced, active = hit call of the paper (significant change in both replicates, either direction)
How it was run: as §2

[9] = system: Klebsiella aerogenes DSM 30053; assay: as above
How it was run: as §2

[10] = system: Escherichia coli IAI1; assay: fold change of Cadaverine concentration vs plate DMSO controls (fold change (ratio)); higher = more amine produced, active = hit call of the paper (significant change in both replicates, either direction)
How it was run: as §2

[11] = system: Klebsiella aerogenes DSM 30053; assay: as above
How it was run: as §2

[12] = system: Ruminococcus gnavus DSM 108212; assay: fold change of 2-Phenylethylamine concentration vs plate DMSO controls (fold change (ratio)); higher = more amine produced, active = hit call of the paper (significant change in both replicates, either direction)
How it was run: as §2

Structure (SMILES)	growth [1]	growth [2]	growth [3]	growth [4]	fold change of Histamine concentration [5]	fold change of Tryptamine concentration [6]	fold change of Tryptamine concentration [7]	fold change of Putrescine concentration [8]	fold change of Putrescine concentration [9]	fold change of Cadaverine concentration [10]	fold change of Cadaverine concentration [11]	fold change of 2-Phenylethylamine concentration [12]
CC[C@H](C)[C@H](N)C1=N[C@H](C(=O)N[C@@H](CC(C)C)C(=O)N[C@H](CCC(=O)O)C(=O)N[C@H](C(=O)N[C@H]2CCCCNC(=O)[C@H](CC(N)=O)NC(=O)[C@@H](CC(=O)O)NC(=O)[C@H](Cc3cnc[nH]3)NC(=O)[C@@H](Cc3ccccc3)NC(=O)[C@H]([C@@H](C)CC)NC(=O)[C@@H](CCCN)NC2=O)[C@@H](C)CC)CS1 [Bacitracin] (20 µM)	1	1.05	1.02	0.0384	0.999 (inactive)	1.02 (inactive)	0.0521 (active)	1.18 (inactive)	1.01 (inactive)	1.01 (inactive)	1 (inactive)	0.0535 (active)
CCCCC(CC)CN1CN(CC(CC)CCCC)CC(C)(N)C1 (stereo not given) [Hexetidine] (20 µM)	1.05	1.07	1.11	1.45	0.978 (inactive)	1.23 (inactive)	0.898 (inactive)	1.05 (inactive)	0.987 (inactive)	1.04 (inactive)	1.01 (inactive)	1.05 (inactive)
CCOC(=O)[C@H](CCc1ccccc1)N[C@@H](C)C(=O)N1[C@H](C(=O)O)C[C@H]2CCCC[C@@H]21 [Trandolapril] (20 µM)	0.941	1.05	1.02	1.01	0.994 (inactive)	0.989 (inactive)	1.02 (inactive)	1.08 (inactive)	1 (inactive)	0.978 (inactive)	0.991 (inactive)	1.02 (inactive)
CC(=O)Nc1cccc(O)c1 [Metacetamol] (20 µM)	0.961	1.03	1.01	0.966	1.01 (inactive)	0.941 (inactive)	0.999 (inactive)	1.02 (inactive)	0.992 (inactive)	1 (inactive)	0.988 (inactive)	0.962 (inactive)
CN1CCN2c3ccccc3Cc3ccccc3C2C1 (stereo not given) [Mianserine hydrochloride] (20 µM)	0.914	0.996	0.995	0.931	0.916 (inactive)	0.952 (inactive)	0.998 (inactive)	1.02 (inactive)	0.98 (inactive)	0.999 (inactive)	0.999 (inactive)	1.03 (inactive)
CC(=O)CCCCn1c(=O)c2c(ncn2C)n(C)c1=O [Pentoxifylline] (20 µM)	1.01	0.995	1.06	0.929	1 (inactive)	1.03 (inactive)	0.965 (inactive)	1 (inactive)	1.02 (inactive)	1.04 (inactive)	1.02 (inactive)	0.947 (inactive)
CCOC(=O)[C@@](C)(N)Cc1ccc(O)c(O)c1 [Methyldopate hydrochloride] (20 µM)	0.926	1.05	1.03	1.14	0.963 (inactive)	1.04 (inactive)	1.09 (inactive)	1.22 (inactive)	0.975 (inactive)	0.898 (inactive)	1.02 (inactive)	1.07 (inactive)
N=C(N)NS(=O)(=O)c1ccc(N)cc1 [Sulfaguanidine] (20 µM)	0.947	1.07	0.963	0.676	1.04 (inactive)	1.27 (inactive)	1.09 (inactive)	1.2 (inactive)	0.853 (inactive)	1.04 (inactive)	1.05 (inactive)	1.09 (inactive)
CCOCC(O)COc1ccc(NC(=O)CC[S+](C)C)cc1 (stereo not given) [Suplatast Tosylate] (20 µM)	0.999	1.04	0.988	1	1.03 (inactive)	1.01 (inactive)	0.978 (inactive)	1.04 (inactive)	1.02 (inactive)	0.989 (inactive)	0.991 (inactive)	0.909 (inactive)
C=C1C[C@H]2[C@@H]3C=C(C)C4=CC(=O)CC[C@]4(C)[C@H]3CC[C@]2(C)[C@@]1(OC(C)=O)C(C)=O [Melengestrol acetate] (20 µM)	1.17	1.07	1.07	1.04	1.03 (inactive)	1 (inactive)	1.03 (inactive)	1.02 (inactive)	1 (inactive)	1.02 (inactive)	0.995 (inactive)	1.05 (inactive)
O=C(N[C@H](CO)[C@H](O)c1ccc([N+](=O)[O-])cc1)C(Cl)Cl [Chloramphenicol] (20 µM)	1.25	0.0503	0.0799	1.08	0.0535 (active)	0.64 (inactive)	0.168 (active)	0.245 (active)	0.512 (active)	0.0844 (active)	0.383 (active)	0.182 (active)
COC(=O)C1=C(C)NC(C)=C(C(=O)O[C@H]2CCN(Cc3ccccc3)C2)[C@H]1c1cccc([N+](=O)[O-])c1 [Barnidipine Hydrochloride] (20 µM)	0.993	1.08	0.991	1.06	1.01 (inactive)	0.969 (inactive)	0.992 (inactive)	0.989 (inactive)	0.999 (inactive)	1.02 (inactive)	1.01 (inactive)	0.944 (inactive)
CO/N=C(\C(=O)N[C@@H]1C(=O)N2C(C(=O)OCOC(=O)C(C)(C)C)=C(/C=C\c3scnc3C)CS[C@H]12)c1csc(N)n1 [Cefditoren Pivoxil] (20 µM)	0.809	1.11	1.03	0.996	0.988 (inactive)	0.951 (inactive)	1 (inactive)	0.864 (inactive)	1.12 (inactive)	1.18 (inactive)	1.05 (inactive)	1.01 (inactive)
Nc1ccc(S(=O)(=O)Nc2ccccn2)cc1 [Sulfapyridine] (20 µM)	0.891	1.06	1.04	1.03	1.05 (inactive)	0.998 (inactive)	1.02 (inactive)	1.01 (inactive)	1 (inactive)	0.955 (inactive)	0.994 (inactive)	1.03 (inactive)
Cc1c(NC(=O)c2cccnc2)c(=O)n(-c2ccccc2)n1C [Nifenazone] (20 µM)	0.595	0.988	1.03	0.857	0.926 (inactive)	0.135 (active)	1.02 (inactive)	0.723 (active)	0.978 (inactive)	0.865 (inactive)	1 (inactive)	1.03 (inactive)
CC(C)(CO)[C@@H](O)C(=O)NCCC(=O)NCCSSCCNC(=O)CCNC(=O)[C@H](O)C(C)(C)CO [D-Pantethine] (20 µM)	1.09	0.976	1.02	0.955	0.976 (inactive)	1.03 (inactive)	0.986 (inactive)	1 (inactive)	1.03 (inactive)	1.03 (inactive)	1 (inactive)	1.02 (inactive)
CN1CCN(C(c2ccccc2)c2ccccc2)CC1 [Cyclizine hydrochloride] (20 µM)	0.981	0.984	0.972	1.16	1.07 (inactive)	0.968 (inactive)	0.996 (inactive)	1 (inactive)	1 (inactive)	1.02 (inactive)	0.987 (inactive)	1.03 (inactive)
O=C1Cc2cc(CCN3CCN(c4nsc5ccccc45)CC3)c(Cl)cc2N1 [Ziprasidone  hydrochloride monohydrate] (20 µM)	1.09	1.06	1.03	1.23	1.23 (inactive)	0.998 (inactive)	0.712 (active)	1.12 (inactive)	1.1 (inactive)	1.08 (inactive)	1.06 (inactive)	0.771 (active)
CCCCc1ncc(/C=C(\Cc2cccs2)C(=O)O)n1Cc1ccc(C(=O)O)cc1 [Eprosartan mesylate] (20 µM)	1.06	1.06	1.16	0.916	0.882 (inactive)	1.08 (inactive)	0.998 (inactive)	0.975 (inactive)	1 (inactive)	0.963 (inactive)	1.03 (inactive)	1.02 (inactive)
O=[N+]([O-])c1ccc2c(c1)Cc1ccccc1-2 [2-Nitrofluorene] (20 µM)	0.873	0.978	0.973	0.994	0.997 (inactive)	1 (inactive)	1.04 (inactive)	0.97 (inactive)	1 (inactive)	1.04 (inactive)	0.995 (inactive)	1.02 (inactive)
CN(CCCCCCCCCCN(C)C(=O)Oc1cccc([N+](C)(C)C)c1)C(=O)Oc1cccc([N+](C)(C)C)c1 [Demecarium bromide] (20 µM)	0.744	0.974	1.04	0.614	0.986 (inactive)	0.871 (inactive)	1.06 (inactive)	0.987 (inactive)	1.01 (inactive)	1.03 (inactive)	1.01 (inactive)	1.06 (inactive)
Cc1cccc(C)c1OCC(C)N (stereo not given) [Mexiletine hydrochloride] (20 µM)	0.941	1.02	1.15	0.936	0.934 (inactive)	0.991 (inactive)	1.02 (inactive)	0.985 (inactive)	0.998 (inactive)	1.03 (inactive)	1.02 (inactive)	1.07 (inactive)
OCCN1CCN(CC/C=C2/c3ccccc3Sc3ccc(Cl)cc32)CC1 [Zuclopenthixol dihydrochloride] (20 µM)	0.904	1.25	1.01	0.937	1.03 (inactive)	0.993 (inactive)	0.919 (inactive)	1.31 (inactive)	0.994 (inactive)	1.09 (inactive)	0.992 (inactive)	0.947 (inactive)
NCCCC(O)(P(=O)(O)O)P(=O)(O)O [Alendronate sodium] (20 µM)	1.08	1.04	1.1	1.03	0.858 (inactive)	1.1 (inactive)	1.05 (inactive)	0.992 (inactive)	0.947 (inactive)	1.01 (inactive)	1.01 (inactive)	1.05 (inactive)
COc1c(O[C@@H]2O[C@H](CO)[C@@H](O)[C@H](O)[C@H]2O)cc2c(c1OC)-c1ccc(SC)c(=O)cc1[C@@H](NC(C)=O)CC2 [Thiocolchicoside] (20 µM)	0.996	1	0.975	0.686	1.1 (inactive)	1.01 (inactive)	1.02 (inactive)	1.01 (inactive)	1.02 (inactive)	1 (inactive)	0.991 (inactive)	1.01 (inactive)
